# Measurements from PubChem BioAssay AID687014 (The Scripps Research Institute Molecular Screening Center, 2013).
# Hit rate of the full screen: of about 370,000 compounds, about 6,800 (1.8%) were called active. Shown is part of a subset that was picked to be rich in actives. A number with no mark means an inactive call.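 How the source made its calls: active means activation above a cutoff set at the mean of all screened compounds plus 3 SD (cut at about 10% in these data); inactive means the rest.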
# Test system: Nuclear hormone receptor DAF-12 (Heterodera glycines), GAL4 fusion
# Assay: hgDAF-12 GAL4 fusion reporter activation – cell-based, luminescence, HEK293, UAS-luciferase, primary screen (AID 687014);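 further: 0% = DMSO wells and 100% = sodium butyrate wells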
# Settings: HEK293 GAL4-hgDAF12 UAS-luciferase reporter, agonist luminescence; at 6.8 µM; hits give high values; normalized to butyrate control
row,SMILES,activation
1,Cc1ccc(S(=O)(=O)N(NC2=NS(=O)(=O)c3ccccc32)C(=O)c2ccccc2)cc1,0.43%
2,COC(=O)c1c(-c2ccc(OC)cc2)c2c(c3c4ccccc4n(S(=O)(=O)c4ccc(C)cc4)c13)C(=O)N(C)C2,-0.11%
3,CCOC(=O)C1CCN(C(=O)C(C)(C)NC(=O)Nc2ccccc2Cl)CC1,0.66%
4,CCOc1ccc(-n2c(SCC(=O)Nc3cc(C)c(NC(=O)c4ccccc4)cc3OC)nnc2-c2cccc(Cl)c2)cc1,-2.83%
5,COc1ccc(-n2c(SCC(=O)Nc3ccccc3-c3ccccc3)nnc2-c2cccnc2)cc1,0.21%
6,O=C(NC1CCCC1)C1CSCCS(=O)(=O)N1Cc1ccccc1 (stereo not given),2.17%
7,O=C(NC(=S)Nc1ccccc1C(=O)O)c1ccc(-c2ccc(Br)cc2)o1,-2.39%
8,CCCNC(=O)CCc1c(C)nc2c(c(C)nn2-c2ccc(C)cc2)c1C,-0.59%
9,O=C(Nc1ccccc1F)c1ccc2c(c1)OCO2,11.2% (active)
10,CN(CC(=O)Nc1ccc(Cl)cc1)C(=O)CNC(=O)c1ccc2ccccc2c1,12.3% (active)
11,FC(F)(F)Oc1ccc(-c2cn3cccnc3n2)cc1,9.13%
12,Cc1ccc(-c2nnc(SC(C)C#N)n2N)cc1 (stereo not given),-2.55%
13,CCCCOc1ccc(-c2nnc(-c3ccco3)o2)cc1,11.3% (active)
14,C#CCN([C@H](C(=O)OC)C(C)CC)S(=O)(=O)c1ccccc1Br (stereo not given in full),0.28%
15,CCOC(=O)c1csc(CCNC(=O)c2oc3c(Cl)cc(C)cc3c2C)n1,1.98%
16,CCC(=O)Nc1ccc2c(c1)C(=O)N(C)[C@H]1CC[C@H](CC(=O)NCCOC)O[C@@H]1CO2,-3.11%
17,COc1ccc(NC(=O)N(C)C[C@@H]2OCCCC[C@@H](C)Oc3ccc(NC(=O)NC4CCCCC4)cc3C(=O)N([C@H](C)CO)C[C@@H]2C)cc1,2.86%
18,O=C(Cn1cnc([N+](=O)[O-])n1)NCCc1ccccc1,2.5%
19,CCCCNC(=O)C[C@H]1C[C@@]2(C(=O)OC)C(=C[C@H](COCc3ccccc3)O[C@@H]2C)N(Cc2ccc(Cl)cc2Cl)C1=O,0.35%
20,Cc1sc2ncnc(N3CCC(C(=O)NNC(=O)c4ccc(F)cc4)CC3)c2c1C,-1.73%
21,CN(C(=O)c1cc2c(=O)n3ccccc3nc2s1)C1CCCCC1,13% (active)
22,O=C(CCl)NC1CCCCN(Cc2cccc(C(F)(F)F)c2)C1=O (stereo not given),-7.36%
23,Cc1ccc(-c2nc(C3CCCN(S(=O)(=O)c4ccc(Br)s4)C3)no2)cc1 (stereo not given),1.98%

row,SMILES,activation
1,COc1ccc(C(=O)Nc2ccc(F)cc2F)cc1,10.5% (active)
2,CN(C)c1ccc(/C=C2\NC(=S)N(Cc3ccccc3)C2=O)cc1,2.67%
3,O=C(NCCC1=CCCCC1)C1CCN(S(=O)(=O)c2ccc(Cl)s2)CC1,-1.78%
4,Cn1c(-c2ccco2)nc2cc3ccccc3cc21,19.3% (active)
5,O=C(NCCCN1CCOCC1)c1cnn2c(-c3ccccc3)cc(-c3ccccc3)nc12,-2.14%
6,COC(=O)c1ccc(N2CCOCC2)c(NC(=O)c2ccc3c(c2)OCCO3)c1,0.79%
7,CCCC[C@H](C(=O)N(CC)c1ccccc1)[C@@H](O)c1ccc2ccccc2c1,-1.89%
8,COCc1cc(N2CCN(C(=O)OC(C)(C)C)C[C@@H]2C)ccc1N1CCN(Cc2ccccc2)[C@H](C)C1,4.83%
9,CCOc1ccccc1C(=O)N1CCC[C@@H]1C(=O)N1CCC[C@H]1C(=O)NCc1ccccc1,-0.69%
10,CCOc1cc(/C=N/O)ccc1OCc1ccccc1F,1.1%
11,Cc1ccc(Oc2nc3ccccc3n3c(C)nnc23)cc1,1.53%
12,O=C(NCCCc1ccccc1)[C@H](Cc1ccccc1)NC1(C(=O)NCCc2c[nH]c3ccccc23)CCC1,-3.84%
13,CC(=NNC(N)=O)c1ccc(Cl)c(-n2cccc2)c1,1.64%
14,CC(C)(C)OC(=O)NCCc1ccccc1/C=C/S(=O)(=O)NCc1ccc(F)cc1,0.52%
15,CCCCCCN1CCS(=O)(=O)N(Cc2ccc(C(F)(F)F)cc2)C(C(=O)OC)C1 (stereo not given),1.39%
16,CCN(CC)S(=O)(=O)c1ccc(-c2cn3ccc(C)cc3n2)cc1,10.8% (active)
17,O=C(CSc1nc2ccccc2n1Cc1ccccc1)NNC(=S)Nc1ccccc1,-0.74%
18,Cc1ccc(N)cc1CN1CCN(c2ncc(Cc3ccccc3)cn2)CC1,0.77%
19,COC(=O)[C@]12C[C@H](CC(=O)NCc3ccccc3)C(=O)N(Cc3ccccc3)C1=C[C@H](COCc1ccccc1)O[C@@H]2C,-0.41%
20,CC[C@H](NC(=O)[C@H](Cc1ccccc1)NC(=O)[C@H]1O[C@@H](n2cnc3c(=O)[nH]c(N)nc32)[C@H](O)[C@@H]1O)c1ccccc1,-0.43%
21,Nc1nc2c(ncn2[C@@H]2O[C@H](C(=O)N[C@H](Cc3ccccc3)C(=O)NCC3CCCCC3)[C@@H](O)[C@H]2O)c(=O)[nH]1,-0.41%
22,Cc1cccc(/C(N)=N/OC(=O)c2ccccc2Cl)c1,22.6% (active)
